This passage reports activation results from PubChem BioAssay AID2796 (The Scripps Research Institute Molecular Screening Center, 2010).

Screen size: about 320,000 compounds; about 8,000 (2.5%) were called active. Cut-off read from the data, not from the text of the source: active = activation above about 47%; inactive = the rest. This excerpt belongs to a sample that is enriched for actives.

For the test, the target named is Aryl hydrocarbon receptor (Homo sapiens) (UniProt P35869). The test is described as follows: AHR activators, primary screen, cell-based, luminescence, luciferase reporter, human (AID 2796).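 Note: 0% = vehicle wells and 100% = reference agonist.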 Particulars: AHR-responsive luciferase reporter cells, at 5 µM, stronger effect = higher value.
Sequence of Aryl hydrocarbon receptor (Homo sapiens) (P35869 whole entry, looked up): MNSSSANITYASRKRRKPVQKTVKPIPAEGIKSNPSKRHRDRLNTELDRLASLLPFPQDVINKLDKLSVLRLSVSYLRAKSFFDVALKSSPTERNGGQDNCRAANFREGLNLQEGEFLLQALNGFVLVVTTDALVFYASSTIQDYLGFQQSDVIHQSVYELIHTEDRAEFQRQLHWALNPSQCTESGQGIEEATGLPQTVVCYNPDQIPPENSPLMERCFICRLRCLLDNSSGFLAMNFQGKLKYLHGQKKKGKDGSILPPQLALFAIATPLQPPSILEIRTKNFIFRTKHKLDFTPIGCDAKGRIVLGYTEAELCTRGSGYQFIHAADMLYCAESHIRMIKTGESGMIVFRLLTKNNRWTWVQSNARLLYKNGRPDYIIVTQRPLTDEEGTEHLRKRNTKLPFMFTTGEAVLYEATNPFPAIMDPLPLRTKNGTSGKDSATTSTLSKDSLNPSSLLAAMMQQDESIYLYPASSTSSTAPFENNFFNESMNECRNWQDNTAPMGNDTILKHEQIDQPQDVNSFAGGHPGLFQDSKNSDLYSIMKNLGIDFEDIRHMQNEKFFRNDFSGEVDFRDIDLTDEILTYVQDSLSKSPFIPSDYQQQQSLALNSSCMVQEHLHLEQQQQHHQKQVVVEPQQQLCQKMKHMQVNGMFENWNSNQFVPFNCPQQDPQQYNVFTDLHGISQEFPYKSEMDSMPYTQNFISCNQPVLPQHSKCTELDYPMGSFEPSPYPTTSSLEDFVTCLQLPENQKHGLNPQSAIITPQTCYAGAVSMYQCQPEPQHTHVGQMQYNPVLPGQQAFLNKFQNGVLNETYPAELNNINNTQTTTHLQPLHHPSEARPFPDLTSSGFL
Regarding `C/C=C(\C)C(=O)N1CC2(CC(c3cccc(NC(=O)CCCCC)c3)=NO2)C[C@@H]1C(N)=O` (some centres undefined), the activation was 2.15% (inactive).

Consider `CCOC(=O)N1CCN(C(=O)c2cc3c(-c4ccc(Cl)cc4)nn(C)c3s2)CC1`, for which the activation was 89.2% (active).

As to `CNC(=O)Nc1cc(C(C)(C)C)no1`, the activation was 1.28% (inactive).

In the case of `O=C(NNC(=S)NC(=O)c1cn(-c2ccccc2)nc1-c1ccccc1)c1ccncc1`, the activation was 12.3% (inactive).

Consider `OC(c1ccc(Cl)cc1)C(CN1CCOCC1)c1ccccc1` (centres undefined), for which the activation is 2.39% (inactive).

Regarding `CN(Cc1ccccc1)C(=O)COC(=O)/C=C/c1ccc2c(c1)OCO2`, the activation was 2.59% (inactive).

Take `COC(=O)c1sccc1NC(=O)c1ccc(Cl)cc1`: the activation is 37.4% (inactive).

Turning to `O=C(c1ccc(Cl)c([N+](=O)[O-])c1)N1CCN(c2ccccc2)CC1`, the activation is 2.09% (inactive).

Regarding `COCc1nnc(NC(=O)c2ccc3c(c2)OCO3)s1`, the activation was 50% (active).

Take `Cc1cc2nc3n(c2cc1C)CC1CC(C(=O)NCCC(C)C)N(C)C31` (centres undefined): the activation is 2.06% (inactive).

Consider `Cc1ccnc(-n2sc3ccccc3c2=O)n1`, for which the activation is 98.3% (active).

`CCn1c(CSc2nncn2-c2ccc(OC)cc2)nc2cc(S(=O)(=O)N(C)C)ccc21`: the activation is -0.25% (inactive).

Consider `CCN(CC)c1ccc2cc(C(N)=O)/c(=N\NC(=O)c3ccncc3)oc2c1`, for which the activation was 78% (active).

Regarding `O=C(COC(=O)c1ccc2c(c1)OCCO2)NCc1ccccc1Cl`, the activation was -0.15% (inactive).

In the case of `O=C(CN1CCN(S(=O)(=O)c2cccc(Cl)c2)CC1)N1CCCCC1`, the activation was -1.59% (inactive).

For the compound `Clc1ccc(Nc2ccc3ccccc3n2)cc1`, the activation was 73.6% (active).

Regarding `N#C/C(=C(/O)COc1cccc2ccccc12)c1nc2ccccc2[nH]1`, the activation was 93.7% (active).

For `COc1cc2[nH]c(=S)n(CCN3CCCCC3C)c(=O)c2cc1OC` (centres undefined), the activation is 7.8% (inactive).

As to `CCN(CC(=O)Nc1ccc(OC)cc1)C(=O)CSCc1ccc(C)cc1`, the activation is 0.1% (inactive).

As for `CCOC1CS(=O)(=O)CC1OCC` (centres undefined), the activation is 1.87% (inactive).

Regarding `O=C(CCCCn1c(=O)[nH]c2ccccc2c1=O)NCc1ccc2c(c1)OCO2`, the activation was 79.9% (active).

As to `O=C(Nc1ccncc1)c1cc2ccccc2o1`, the activation is 0.11% (inactive).

`COc1ccccc1-c1nnc(SCC(=O)Nc2ccccc2)o1`: the activation is 75.5% (active).

As for `NS(=O)(=O)c1ccc(NC(=S)NC(=O)c2cccnc2)cc1`, the activation was 56.7% (active).

`CCOC(=O)c1ccc(NC(=O)C2CC(=O)N(c3ccc4c(c3)OCCO4)C2)cc1` (centres undefined): the activation is -1.04% (inactive).

In the case of `Fc1ccc2cnc(-c3ccccc3)cc2c1`, the activation is 31.9% (inactive).

As to `CC1=C(C(=O)OCc2ccccc2)C(c2ccco2)n2ncnc2N1` (centres undefined), the activation is 1.22% (inactive).

For `Cc1nn(C)cc1C(=O)NNC(=S)Nc1ccc(Cl)cc1`, the activation is 29.1% (inactive).

For `Cc1ccc(CN(CC(=O)NC2CCCCC2)C(=O)c2csnn2)cc1`, the activation is -0.48% (inactive).

`CCCN1C(=O)C(NC(C)=O)c2cc(OC)ccc21` (centres undefined): the activation was 0.18% (inactive).

With `O=C1C2C3C=CC(C4CC34)C2C(=O)N1c1nccs1` (centres undefined), the activation was 0.87% (inactive).

Turning to `O=C(Nc1nnc(-c2ccccc2)o1)c1cc(-c2cccs2)nc2ccccc12`, the activation is 5.25% (inactive).

Regarding `COc1cccc(CNC(=O)CCN2C(=S)NC(C)(C)CC2C)c1` (centres undefined), the activation was 3.02% (inactive).

Take `Cc1cc(O)c(Sc2ccccc2)c(=O)o1`: the activation is 0.97% (inactive).

Turning to `Cc1cc(C)cc(NC(=S)NCc2ccc(F)cc2)c1`, the activation was 4.28% (inactive).

Regarding `Cc1ccnc(NC(=O)c2ccc(Cl)c([N+](=O)[O-])c2)c1`, the activation is 104% (active).

As for `Cc1sc2ncn(CC(=O)NCCCC(=O)N3CCN(c4ccccc4F)CC3)c(=O)c2c1C`, the activation was -0.77% (inactive).

With `COc1ccc(Nc2ncc(F)c(N3CCOCC3)n2)cc1`, the activation was 22.4% (inactive).

As for `S=C(NCCc1ccccc1)Nc1ccccc1`, the activation was 1.89% (inactive).

As to `Cc1[nH]c2ccccc2c1/C=N/NC(=O)CNC(=O)c1ccc2c(c1)OCO2`, the activation is 18.3% (inactive).

As for `O=c1[nH]c2cccnc2n1-c1ccc([N+](=O)[O-])cc1`, the activation is 60.9% (active).

Regarding `CC(C(=O)NCCc1ccc(S(N)(=O)=O)cc1)N1C(=O)CC(C)(C)Sc2ccccc21` (centres undefined), the activation was 1.77% (inactive).

Turning to `CCC(C)C(=O)Nc1cc([N+](=O)[O-])ccc1Cl` (centres undefined), the activation is 12% (inactive).

In the case of `CC1=NN(C(=O)CCc2ccccc2O)C(O)(C(F)(F)F)C1` (centres undefined), the activation was -1.07% (inactive).

On to `O=[N+]([O-])c1ccc2[nH]c3c(c2c1)CCCC3O` (centres undefined), for which the activation was -1.41% (inactive).

`O=C(Nc1ccc2c(c1)OCO2)c1sc2cc(Cl)ccc2c1Cl`: the activation was 33.1% (inactive).

Take `CC(=O)Nc1cccc(Nc2nc(-c3cccs3)nc3ccccc23)c1`: the activation was 51.4% (active).

Take `CC(NC(=O)Nc1ccc2c(c1)OCO2)c1ccncc1` (centres undefined): the activation was 29.5% (inactive).

Regarding `CSCCC1NC2(C(=O)Nc3ccc(Cl)cc32)[C@@H]2C(=O)N(C3CCCC3)C(=O)[C@H]12` (some centres undefined), the activation was 8.17% (inactive).

On to `CS(=O)(=O)c1ccc2nc(NC(=O)c3ccc(Cl)nc3)sc2c1`, for which the activation was -5.2% (inactive).

For the compound `O=c1[nH]c(/C=C/c2cccc(Br)c2)nc2ccccc12`, the activation was 22.6% (inactive).

Turning to `c1ccc2c(c1)CCc1snnc1-2`, the activation was 2.81% (inactive).

Regarding `CN(CC(=O)Nc1ccc(OC(F)F)cc1)S(=O)(=O)/C=C/c1ccccc1`, the activation is 3.23% (inactive).

With `O=C(Nc1cccc2cccnc12)c1cccc(N2C(=O)CCC2=O)c1`, the activation is -2.04% (inactive).

For the compound `Cc1noc(C)c1CSCC(=O)Nc1ccc(Br)cc1Cl`, the activation is -1.92% (inactive).

`Cc1ccc(-c2noc(CNC(=O)c3ccoc3C)n2)cc1`: the activation was 6.22% (inactive).

In the case of `COc1ccc(Nc2nc(=O)[nH]nc2C)cc1`, the activation was -3.65% (inactive).

Take `CCOC(=O)C1CN(S(=O)(=O)c2ccc(OC)cc2)c2cc(Cl)ccc2O1` (centres undefined): the activation was 1.38% (inactive).

`Cc1nnc(SCC(=O)NC(=O)NC2CCCC2)n1N`: the activation was 1.5% (inactive).
